Shown are actives, neighbours in structure and some others; about 1.5% of the full set was active somewhere.
TPT1 inhibitor: Candida albicans TPT1 enzyme inhibitors, primary screen, biochemical, fluorescence polarization. tRNA 2'-phosphotransferase TPT1 (Candida albicans SC5314). recombinant caTPT1, FP RNA substrate dephosphorylation. inhibition, % at 5 µM. 300,000 tested, 0.81% active;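 active = inhibition above the mean of all tested compounds plus 3 SD, set per screening campaign, cut at about 24% in these data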;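 note: plate controls were DMSO alone for no effect and ferristatin control at 100 nM for full effect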
IDE cell activ: human IDE activators in live cells, primary screen, fluorescence polarization, HEK cells, FAbeta-B substrate. FAbeta-B cleavage; 0% vehicle, 100% cell-free pure enzyme wells. activation, % at 5.96 µM. 340,000 tested, 0.073% active. AID 493087, 2011;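 active = activation above the mean of all tested compounds plus 3 SD, set per screening campaign, cut at about 17% in these data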
Cardiac RTF inh: cardiac RTF calcium sensitivity inhibitors, primary screen, biochemical, IANBD-TnC fluorescence, EC70 calcium. IANBD-labeled cardiac RTF, Ca2+ fluorescence. Troponin I, cardiac muscle (Homo sapiens) + Troponin T, cardiac muscle (Homo sapiens) + …. 340,000 tested, 0.12% active. AID 493244, 2011. inhibition, % at 7.15 µM;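 active = inhibition above the mean inhibition of all tested compounds plus 3 SD, cut at about 17% in these data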;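 note: assay run at fixed EC70 calcium of 1.6 mM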
CRFBP-R2 agonist: agonists of CRF-BP/CRF-R2 complex, primary screen, cell-based, HEK293, calcium dye fluorescence, uHTS; calcium dye fluorescence (FLIPR); percent of saturating CRF peptide response; activation, % at 13.2 µM; 350,000 tested, 0.46% active; AID 588473, 2011;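 active = activation of at least 50%, plus an integration ratio under a set limit after plate pattern correction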;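 note: plate controls were neutral control wells without compound for no effect and CRF at EC100 for full effect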
cardiac RTF act: cardiac RTF calcium sensitivity activators, primary screen, biochemical, IANBD-TnC fluorescence, EC20 calcium. AID 493008, 2010. IANBD-labeled TnC RTF fluorescence at EC20 calcium; 0% EC20 calcium, 100% full calcium. 340,000 tested, 0.24% active. Troponin I, cardiac muscle (Homo sapiens) + Troponin T, cardiac muscle (Homo sapiens) + …. activation, % at 7.2 µM;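 active = activation above the mean over all tested compounds plus 3 SD, cut at about 30% in these data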;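 note: rise in fluorescence read as greater calcium sensitivity of cardiac thin filaments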
IDE inh: human IDE inhibitors in live cells, primary screen, fluorescence polarization, HEK cells, FAbetaB substrate. AID 434962, 2010. Insulin-degrading enzyme (Homo sapiens), P14735. 320,000 tested, 0.41% active. FAbetaB cleavage. inhibition, % at 5.59 µM;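 active = percent inhibition above the average of all tested compounds plus 3 SD, set per screening campaign, cut at about 16% in these data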;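 note: IDE supplied by intact live HEK cells; FP after avidin binding of uncleaved biotin substrate so inhibition keeps polarization high; 0% = DMSO wells and 100% = 60 µM reference IDE inhibitor Ii1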
caTPT1 confirm: Candida albicans TPT1 inhibitors, confirmation, biochemical, fluorescence polarization, triplicate; recombinant caTPT1, RNase T1 coupled; shares compounds with TPT1 inhibitor; 2,400 tested, 74% active; inhibition, % at 5 µM;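 active = inhibition above the primary screen limit, the mean inhibition of all tested compounds plus 3 SD, cut at about 25% in these data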
RNase T1 inh: RNase T1 inhibitors, counter-screen for TPT1 inhibitor project, biochemical, fluorescence polarization; shares compounds with TPT1 inhibitor; RNase T1 cleavage, 1536-well; inhibition, % at 5 µM; 2,400 tested, 83% active;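 active = inhibition above the solvent-only control well mean plus 3 SD, limit set per screening run, cut at about 23% in these data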;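 note: plate controls were DMSO wells with enzyme for no effect and wells without RNase T1 for full effect; inhibitors block cleavage so intact labeled substrate keeps polarization high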
Target sequence (P00651 whole entry, looked up): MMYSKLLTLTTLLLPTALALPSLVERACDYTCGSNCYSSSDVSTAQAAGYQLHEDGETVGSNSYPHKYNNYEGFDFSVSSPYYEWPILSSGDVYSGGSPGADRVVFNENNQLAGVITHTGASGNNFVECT
* = called active by the depositor; . = not tested or not shown; + = active, no number.

SMILES | TPT1 inhibitor | IDE cell activ | Cardiac RTF inh | CRFBP-R2 agonist | cardiac RTF act | IDE inh | caTPT1 confirm | RNase T1 inh
COc1cc(/C=C2/C(=O)NN(c3ccccc3)C2=O)cc(Br)c1O | 54* | 2 | -9 | -1 | 5 | 1 | 84* | 103*
COC(=O)/C=c1/s/c(=C(\C#N)C(=O)NCc2ccco2)n(-c2ccc(C)cc2)c1=O | 82* | -5 | -7 | 8 | 0 | 6 | 20 | 27*
CCOc1ccccc1N(C)S(=O)(=O)c1ccc2c(c1)N(C(C)=O)CCO2 | -3 | 9 | -6 | -1 | 0 | 2 | . | .
CNc1ccc(Br)cc(C(=O)/C=C/c2cccc(OC)c2)c1=O | 42* | 0 | -9 | 7 | 4 | 3 | 61* | 74*
C/C(=N\Nc1nc(-c2cc(C)ccc2C)cs1)c1cc2c(ccc3ccccc32)oc1=O | 28* | 3 | -1 | -3 | 3 | 2 | 33* | 45*
O=c1oc(/C=C/c2ccc([N+](=O)[O-])s2)nc2ccccc12 | 60* | 1 | -6 | 1 | 1 | 2 | 59* | 70*
O=C1CSc2ccc(S(=O)(=O)N3CCN(c4ccccc4F)CC3)cc2N1 | 28* | 3 | 7 | 1 | -2 | 1 | 3 | 10
COc1ccc(N(C)S(=O)(=O)c2ccc(C)cc2)c([N+](=O)[O-])c1 | 0 | 3 | 1 | 0 | 0 | 3 | . | .
Cc1cc(/C=C2\SC(=S)NC2=O)c(C)n1-c1ccc(O)cc1 | 95* | -6 | -17 | 9 | 9 | 12 | 108* | 119*
Cc1ccc(CN2C(=O)N/C(=C\c3ccc(N4CCOCC4)cc3)C2=O)cc1 | 1 | 8 | 17 | 4 | 2 | 2 | . | .
CCN(CC)S(=O)(=O)c1cccc(NC(=O)COC(=O)CCc2nc3ccccc3s2)c1 | 128* | 1 | -6 | -3 | 1 | 0 | 6 | 13
NC(=O)CSC1=N/C(=C\c2ccco2)C(=O)N1c1ccc(OC(F)F)cc1 | 10 | 4 | -10 | 2 | 6 | -1 | . | .
COc1cc(OC)c(OC)cc1/C=C1\CC(C)C/C(=C\c2cc(OC)c(OC)cc2OC)C1=O (stereo not given) | 74* | -4 | -23 | 19 | 9 | 10 | 87* | 95*
Oc1ccc(N=Nc2nc(-c3ccccc3)c(-c3ccccc3)[nH]2)cc1 | 31* | -2 | -9 | -1 | 6 | 3 | 42* | 55*
CCNc1ccc(Br)cc(C(=O)/C=C/c2ccc3c(c2)OCO3)c1=O | 31* | 3 | 10 | 8 | -4 | -2 | 26* | 48*
CC(C)(C)c1ccc(C(=O)OC/C(O)=C(\C#N)c2nc3ccccc3s2)cc1 | 1 | -2 | 1 | 26 | 5 | -5 | . | .
COc1ccc2[nH]cc(/C=C/c3cc[n+](C)cc3)c2c1 | 71* | -10 | -19 | 7 | 12 | 13 | 83* | 90*
CCOC(=O)C1=CN(Cc2cccc(Br)c2)S(=O)(=O)N(CC)C1C (stereo not given) | . | -3 | -5 | 4 | 1 | . | . | .
CC(/C=N/n1c(-c2n[nH]c3c2CCC3)n[nH]c1=S)=C\c1ccco1 | 33* | -3 | -9 | 0 | 4 | -1 | 4 | 9
COc1ccc(N(C(=O)c2cccnc2)S(=O)(=O)c2cccc([N+](=O)[O-])c2)cc1 | 68* | 5 | 1 | -2 | -2 | -7 | 5 | 7
Cc1ccccc1-n1ncc2c1CC(C)(C)CC2NC(=O)C1CCC1 (stereo not given) | 2 | 5 | 1 | 0 | 2 | 1 | . | .
Cc1cccc(N2C(=O)c3cccc4cccc(c34)C2=O)c1 | 2 | 2 | -6 | -7 | -1 | 5 | . | .
CC(=O)c1ccc(NC(=O)c2cccs2)cc1 | 0 | 0 | 5 | -1 | 4 | 8 | . | .
COc1ccc(-c2ccc(C3C(C#N)=C(N)Oc4n[nH]c(C)c43)o2)cc1 (stereo not given) | 111* | -3 | -32 | 171* | 16 | 1 | 99* | 101*
CCOC(=O)N1CCN(c2nc(-c3ccc(F)cc3)cs2)CC1 | -3 | -7 | -5 | 1 | -1 | 17* | . | .
SMILES | TPT1 inhibitor | IDE cell activ | Cardiac RTF inh | CRFBP-R2 agonist | cardiac RTF act | IDE inh | caTPT1 confirm | RNase T1 inh
CCN(Cc1ccccc1)c1ccc(/C=C(\C#N)c2ccccn2)cc1 | 67* | -3 | -32 | 8 | 7 | 8 | 46* | 50*
COc1ccc(SC[C@H](Cc2ccccc2)N2CC[C@@H](C(C)(C)C)CCC2=O)cc1 | . | 1 | -2 | 0 | -1 | 2 | . | .
CCCCCCCCCCCC1N=C(N)NC(CCCO)=C1C(=O)OC (stereo not given) | . | 9 | -1 | 9 | -12 | . | . | .
N#CC1=C(N)OC2=C(CC/C2=C\c2ccccc2)C1c1ccccc1 (stereo not given) | 83* | -30 | -221 | 300* | 127* | 13 | 85* | 88*
O=C(Nc1ccc(S(=O)(=O)Nc2nccs2)cc1)c1ccc(=O)[nH]c1 | 36* | -1 | -2 | 5 | 3 | 12 | 37* | 51*
COc1ccc(S(=O)(=O)NCCc2ccccn2)cc1 | . | 1 | -2 | 0 | 2 | 1 | . | .
COc1cc(C(=O)NNC(=S)NC(=O)c2ccc(Cl)cc2)cc(OC)c1OC | -1 | -5 | 6 | 35 | 0 | -2 | . | .
CC1=CC(C)(C)Nc2ccc(C)cc21 | -4 | 3 | -4 | 2 | -2 | -4 | . | .
CN(C)CCN1C(=O)NC(C)(c2ccc([N+](=O)[O-])cc2)C1=O (stereo not given) | 1 | -1 | -1 | -2 | 4 | 2 | . | .
O=C(Nc1nc2ccccc2s1)c1cccc(S(=O)(=O)N2CCc3ccccc32)c1 | -1 | 5 | -2 | 2 | 4 | -1 | . | .
N#C/C(=C/c1ccc(N2CCOCC2)o1)c1ccc(Br)cc1 | + | -42 | -47 | 16 | 23 | 10 | 171* | 159*
Nc1ccc2c(c1)Cc1cc([N+](=O)[O-])ccc1-2 | 53* | 2 | 5 | 111* | -2 | 7 | 56* | 65*
CC(=O)Nc1ccc(NC(=O)COc2ccc(S(=O)(=O)N3CCCC3)cc2)cc1 | 0 | -2 | 0 | 0 | 2 | 3 | . | .
COc1ccc(-c2csc(NC(=O)c3ccccc3F)c2C(=O)O)cc1 | 0 | 4 | -7 | -3 | 2 | 2 | . | .
